# Source: PubChem BioAssay (NCATS)
# Values without a mark were called inactive. Results filed as inconclusive are left out. A call without a number means that no potency is given here. Calls of active or inactive are those of the source. The call rests on the fitted dose curve; in most records, active means well fitted curve in the direction sought with a large enough effect; inconclusive means small, poorly fitted or top-dose-only effect, or another doubt; inactive means no such curve, though single readings can be large; an effect the other way counts as inactive or inconclusive.
# How the values were obtained:
# [1] = molecular target: Metallo-beta-lactamase type 2 (Klebsiella pneumoniae) (UniProt C7C422); experiment: qHTS to identify inhibitors of the New Delhi Metallo-beta-lactamase (NDM): assay validation screen against the NCATS LOPAC Collection (AID 1794843);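 further: nitrocefin turnover by NDM-1 measured as 485 nm absorbance at plateau; series mostly up to about 38 µM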
# In short: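 NDM-1 at 2 nM final in 50 mM HEPES pH 7.0, 1 uM ZnSO4, 0.01% Tween20, preincubated with LOPAC compounds pinned in DMSO; 50 uM nitrocefin (stock) added. Hydrolysis read as absorbance at 485 nm in the plateau phase.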
# [2] = molecular target: Glutathione peroxidase 1 (Homo sapiens) (UniProt P07203); experiment: Primary qHTS Assay for Inhibitors of Recombinant Selenoprotein Glutathione Peroxidase 1 (GPX1) (AID 1845191); further: nearly all actives have a fitted effect of over 65% in size
# In short: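 GPX1 10 nM, GR 100 nM, GSH 1 mM, NADPH 0.5 mM, CHP 0.5 mM (final). 30-min cpd preincubation, RT. Ex340/Em450 read t=0, t=15 min.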
# [3] = molecular target: Phospholipid hydroperoxide glutathione peroxidase GPX4 (Homo sapiens) (UniProt P36969); experiment: Primary qHTS Assay for Inhibitors of Recombinant Selenoprotein Glutathione Peroxidase 4 (GPX4) (AID 1845192); further: nearly all actives have a fitted effect of over 65% in size
# In short: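 qHTS, GR-coupled: GPX4 200 nM + cpd 30 min RT → GSH 1 mM, NADPH 0.5 mM, GR 100 nM → CHP 0.5 mM start; fluor 340/450 at t0 and t15 min; no-enzyme wells as control.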
# [4] = molecular target: Luciferin 4-monooxygenase (Photinus pyralis) (UniProt P08659); experiment: Primary firefly luciferase (FLuc) qHTS assay for identification of artifact compounds. (AID 1845220); further: nearly all actives have a fitted effect of over 60% in size
# In short: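 Reaction readout was CCD-imaged luminescence, taken 5 min after adding 10 nM purified firefly enzyme to compound-treated wells holding 10 uM luciferin and ATP in pH 7.6 buffer.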
# [5] = Primary fluorescence-based thiol-reactive (MSTI) qHTS assay for identification of artifact compounds. (AID 1845221);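 further: series mostly up to about 54 µM; thiol-reactive compounds lower the probe fluorescence signal; nearly all actives have a fitted effect of over 65% in size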
# In short: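 Curve-fitted percent inhibition (4-parameter Hill) derived from fluorescence, Ex 525/Em 598 nm, scaled with Acetyl-MSTI and MSTI; 1 h incubation at room temperature.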
# [6] = Primary redox qHTS assay for identification of artifact compounds. (AID 1845223)
# In short: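 Redox-cycling detection via DTT (250 uM final) oxidation coupled to Amplex Red (25 uM)/HRP (250 mU/mL) in HBSS. 15 min preincubation plus 30 min after DTT, room temperature. Ex/Em 525/598 nm; 4-parameter Hill fit against DMSO and 10 uM DA3003.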
# [7] = NCATS anti-infectives library activity on HEK293 viability as a counter-qHTS vs the C. elegans viability qHTS (AID 1745854);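 further: HEK293 cells exposed to compounds for 24 hr before the viability read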; further: potency means the concentration at half of the fitted maximal effect
# In short: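 Compound titrations (final up to 41.7 uM) were incubated with HEK293 cells for 24 hr at 37C under 5% CO2. Viable cells were quantified with CellTiter-Glo after 10 min at ambient temperature.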
# [8] = tested on: Nanoluciferase (engineered Oplophorus gracilirostris luciferase); experiment: Primary Nanoluciferase (NLuc) qHTS assay for identification of artifact compounds. (AID 1845222);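 further: NLuc secreted into diluted conditioned medium of S16 cells; series mostly up to about 54 µM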
# In short: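 Concentration-response data were obtained by luminescence after 5 min with Nano-Glo substrate at 1:100. The enzyme was diluted S16 NLuc-expressing cell medium, preincubated with compound for 15 min at RT. Curves were fitted with a 4-parameter Hill model.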
# Glutathione peroxidase 1 (Homo sapiens), sequence (P07203 whole entry, looked up): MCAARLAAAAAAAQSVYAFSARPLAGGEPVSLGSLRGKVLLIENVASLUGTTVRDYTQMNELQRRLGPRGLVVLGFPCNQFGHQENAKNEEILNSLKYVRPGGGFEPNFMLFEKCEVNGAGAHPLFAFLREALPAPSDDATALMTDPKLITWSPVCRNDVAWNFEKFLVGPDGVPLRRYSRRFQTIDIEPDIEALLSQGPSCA
# Phospholipid hydroperoxide glutathione peroxidase GPX4 (Homo sapiens), sequence (P36969 whole entry, looked up): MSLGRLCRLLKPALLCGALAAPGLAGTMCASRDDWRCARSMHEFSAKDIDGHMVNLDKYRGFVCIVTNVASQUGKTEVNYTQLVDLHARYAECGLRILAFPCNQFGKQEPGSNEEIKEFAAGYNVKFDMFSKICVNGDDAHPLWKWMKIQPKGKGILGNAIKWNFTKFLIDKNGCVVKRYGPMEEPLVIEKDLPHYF
# Metallo-beta-lactamase type 2 (Klebsiella pneumoniae), sequence (C7C422 whole entry, looked up): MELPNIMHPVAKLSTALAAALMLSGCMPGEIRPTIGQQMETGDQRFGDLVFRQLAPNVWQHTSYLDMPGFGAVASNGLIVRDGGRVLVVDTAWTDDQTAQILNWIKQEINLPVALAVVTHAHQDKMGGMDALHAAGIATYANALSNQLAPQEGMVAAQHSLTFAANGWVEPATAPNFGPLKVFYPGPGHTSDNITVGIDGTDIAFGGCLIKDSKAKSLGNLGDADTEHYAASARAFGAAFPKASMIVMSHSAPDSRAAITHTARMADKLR
compound,measurement,setting,value
COc1ccccc1N1CCN(CCN2C(=O)CC3(CCCC3)CC2=O)CC1,outcome,[1],inactive
same,Potency,[2],inactive
same,Potency,[3],inactive
same,Potency,[4],inactive
same,Potency,[5],inactive
same,outcome,[6],inactive
O=C(OCC1(COC(=O)c2cccnc2)CCCC(COC(=O)c2cccnc2)(COC(=O)c2cccnc2)C1O)c1cccnc1,Potency,[2],inactive
Cn1cnc2c(NCc3ccccc3)nc(NCCO)nc21,outcome,[1],inactive
same,Potency,[2],inactive
same,Potency,[3],inactive
Cc1nn(-c2ccccc2)c(C)c1/C=N/N1CCN(Cc2ccccc2)CC1,outcome,[1],inactive
same,Potency,[2],inactive
same,Potency,[3],inactive
same,Potency,[4],inactive
same,Potency,[5],inactive
same,outcome,[6],inactive
OCCc1ccccc1,Potency,[7],inactive
same,Potency,[2],inactive
same,Potency,[3],inactive
CCN(CC)CCNC(=O)c1ccc(NS(C)(=O)=O)cc1,outcome,[1],inactive
same,Potency,[2],inactive
same,Potency,[3],inactive
CCCCCCCCCCCCCCCC[n+]1ccccc1,Potency,[7],11.2 µM (active)
same,Potency,[2],inactive
same,Potency,[3],inactive
CN(C)c1cc2c(Nc3ccc4c(cnn4Cc4ccccc4)c3)ncnc2cn1,outcome,[1],inactive
same,Potency,[2],inactive
same,Potency,[3],inactive
same,Potency,[4],inactive
C[C@@H](O[C@H]1OCCN(Cc2n[nH]c(=O)[nH]2)[C@H]1c1ccc(F)cc1)c1cc(C(F)(F)F)cc(C(F)(F)F)c1,Potency,[7],inactive
same,Potency,[2],inactive
Nc1ncnc2n[nH]c(Nc3ccc(F)cc3)c12,outcome,[1],inactive
same,Potency,[2],inactive
same,Potency,[3],inactive
same,Potency,[4],inactive
same,Potency,[8],inactive
same,outcome,[6],inactive
O=[N+]([O-])c1ccc(-c2nc(-c3ccc(F)cc3)c(-c3ccncc3)[nH]2)cc1,outcome,[1],inactive
same,Potency,[2],inactive
same,Potency,[3],inactive
same,Potency,[4],inactive
same,Potency,[8],inactive
same,outcome,[6],inactive
COc1c(C)c2c(c(O)c1C/C=C(\C)CCC(=O)OCCN1CCOCC1)C(=O)OC2,Potency,[7],inactive
same,Potency,[2],inactive
same,Potency,[3],inactive
Nc1nc(=O)n([C@@H]2O[C@H](CO)[C@@H](O)[C@@H]2F)cc1I,Potency,[7],inactive
